Laboratory results published in PubChem BioAssay (EPA / NIEHS).
The source made the active and inactive calls. Rule for the calls: active = hit-call score of the fitted dose curve at least 0.9, where 1 is the maximum; inactive = score below 0.9.

How the values were obtained:
[1] = APR_HepG2_CellLoss_72hr: Apredica 72-hour HepG2 Assay for Cell Loss (AID 2282915); settings: high-content imaging
Outline: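 Cell number comes from Hoechst 33342-labelled nuclei, imaged at 20x after 3.7% formaldehyde fixation. Dosing was 0.39–200 uM, ten concentrations in duplicate, 0.5% DMSO final, for 72 h. Bidirectional fit relative to DMSO baseline.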

[2] = APR_HepG2_P-H2AX_72hr: Apredica 72-hour HepG2 Assay for H2AX Phosphorylation (AID 2282916); settings: imaging, actives raise or lower the signal;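 note: phospho-histone H2A.x immunostain intensity per cell marking DNA damage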
Outline: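 Human hepatoma HepG2 cells are dosed across ten concentrations (0.39 to 200 uM, 0.5% v/v DMSO) and incubated 72 hr. Phospho-histone H2A.x is then detected by antibody staining alongside c-Jun and Hoechst, and quantified by automated fluorescence imaging.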

[3] = APR_HepG2_MitoMembPot_72hr: Apredica 72-hour HepG2 Assay for Mitochondrial Membrane Potential (AID 2282917); settings: imaging, actives raise or lower the signal
Outline: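 Membrane potential read by MitoTracker Red CMXRos (250 nM, 30 min, pre-fixation) fluorescence imaging of HepG2 after 72 hr exposure. Ten concentrations, 0.39–200 uM, duplicate wells, 0.5% DMSO; fitted in both directions against DMSO baseline.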

[4] = APR_HepG2_MitoticArrest_72hr: Apredica 72-hour HepG2 Assay for Mitotic Arrest (AID 2282918); settings: high-content imaging, actives raise or lower the signal
Outline: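 HepG2 cells treated 72 h at 0.39–200 uM, 0.5% DMSO final; formaldehyde-fixed, stained with Hoechst 33342 and phospho-histone H3 antibody, imaged by high-content fluorescence; bidirectional fit versus DMSO.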

[5] = APR_HepG2_MicrotubuleCSK_72hr: Apredica 72-hour HepG2 Assay for Microtubule CSK Stabilty (AID 2282919); settings: HepG2 microtubule cytoskeleton, high-content imaging, actives raise or lower the signal
Outline: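 High-content imaging of alpha-tubulin staining in fixed HepG2 cells after 72 hr treatment with ten concentrations from 0.39 to 200 uM (0.5% DMSO). Fitting was bidirectional against DMSO; taxol served as positive control.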

[6] = APR_HepG2_P-H2AX_24hr: Apredica 24-hour HepG2 Assay for H2AX Phosphorylation (AID 2282920); settings: high-content imaging, actives raise or lower the signal
Outline: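 HepG2 cells dosed 24 h at 0.39–200 uM (10 points, duplicate, 0.5% DMSO final). Formaldehyde-fixed and permeabilized, then immunostained for phospho-H2A.x with Hoechst. Fluorescence quantified by high-content imaging, fitted bidirectionally versus DMSO.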

[7] = APR_HepG2_StressKinase_24hr: Apredica 24-hour HepG2 Assay for Stress Kinase (AID 2282922); settings: HepG2 stress kinase (phospho-c-Jun) imaging, actives raise or lower the signal
Outline: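 High-content imaging of phospho-c-Jun immunofluorescence in fixed, permeabilized HepG2 cells after 24 h dosing. Ten concentrations, 0.39 to 200 uM, run in duplicate at 0.5% v/v DMSO; gain or loss of signal versus DMSO.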

[8] = APR_HepG2_p53Act_72hr: Apredica 72-hour HepG2 Assay for p53 Activation (AID 2282923); settings: high-content imaging, actives raise or lower the signal;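 note: average cellular p53 protein immunofluorescence intensity in HepG2 cells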
Outline: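 Imaging-based endpoint: after 72 hr compound exposure (up to 200 uM, 0.5% DMSO), fixed and permeabilized monolayers were labelled with anti-p53 antibody and imaged; signal change in either direction was fitted relative to DMSO controls.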

[9] = APR_HepG2_MitoMass_72hr: Apredica 72-hour HepG2 Assay for Mitochondrial Mass (AID 2282924); settings: high-content imaging, actives raise or lower the signal;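 note: MitoTracker Red CMXRos stain intensity per cell imaged as mitochondrial mass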
Outline: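 Readout is imaged MitoTracker Red (250 nM, 30 min, pre-fixation) signal, fitted bidirectionally against DMSO baseline. Human HepG2 liver cells received compound 0.39–200 uM in duplicate for 72 hr, final DMSO 0.5%.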

[10] = APR_HepG2_StressKinase_72hr: Apredica 72-hour HepG2 Assay for Stress Kinase (AID 2282921); settings: HepG2 stress kinase (phospho-c-Jun) imaging, actives raise or lower the signal
Outline: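 After a 72 h compound treatment spanning 0.39 to 200 uM, formaldehyde-fixed cells are labelled for phosphorylated c-Jun and nuclei, imaged by automated fluorescence microscopy, and activity is fitted in both directions relative to DMSO controls.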

Compound	outcome [1]	outcome [2]	outcome [3]	outcome [4]	outcome [5]	outcome [6]	outcome [7]	outcome [8]	outcome [9]	AC50 [1]	AC50 [2]	outcome [10]	AC50 [9]	AC50 [6]	AC50 [3]	AC50 [4]	AC50 [8]
CCOC(=O)C(C)(C)Oc1ccc(Cl)cc1	inactive	inactive	inactive	inactive	inactive	inactive	inactive	inactive	inactive								
OC[C@@H](O)[C@@H](O)[C@H](O)[C@H](O)CO	inactive	inactive	inactive	inactive	inactive	inactive	inactive	inactive	inactive								
CC(C)c1ccc(C(=O)N=C(N)N)cc1S(C)(=O)=O	inactive	inactive	inactive	inactive	inactive	inactive	inactive	inactive	inactive								
Cc1ccc(N(C)C)cc1	inactive	inactive	inactive	inactive	inactive	inactive	inactive	inactive	inactive								
Oc1ccc2ccccc2c1N=Nc1ccccc1			inactive		inactive	inactive	inactive	inactive		0.606 µM (active)	2.49 µM (active)	inactive	0.0806 µM (active)				
Cc1ccc(Cl)cc1	inactive	inactive	inactive		inactive	inactive	inactive	inactive	inactive			inactive					
COc1cc(S(=O)(=O)O)c(C)cc1N=Nc1c(O)ccc2cc(S(=O)(=O)O)ccc12	inactive	inactive	inactive	inactive	inactive	inactive	inactive	inactive	inactive								
Cc1cccc(C)c1O	inactive	inactive	inactive		inactive	inactive	inactive	inactive	inactive			inactive					
O=c1c(O)c(-c2ccc(O)c(O)c2)oc2cc(O)cc(O)c12			inactive		inactive		inactive	inactive		22.6 µM (active)	68.1 µM (active)	inactive	7.83 µM (active)	48.6 µM (active)			
FC(F)(F)C(F)(F)C(F)(F)C(F)(F)C(F)(F)C(F)(F)CCI	inactive	inactive	inactive		inactive	inactive	inactive	inactive	inactive			inactive					
CC(=O)OCCOCCOCCOC(C)=O	inactive	inactive	inactive	inactive	inactive	inactive	inactive	inactive	inactive								
C=CCOC(=O)c1ccccc1C(=O)OCC=C	inactive	inactive	inactive	inactive	inactive	inactive	inactive	inactive	inactive								
C=CCc1ccc(O)c(OC)c1	inactive	inactive		inactive	inactive	inactive	inactive	inactive	inactive						68.6 µM (active)		
CCCCc1ccc2c(n1)[C@@H](c1ccc(OC)cc1C[C@H](C)C(=O)O)[C@H](C(=O)O)[C@H]2c1ccc2c(c1)OCO2	inactive	inactive	inactive	inactive	inactive	inactive	inactive	inactive	inactive								
CCOc1ccc2c(c1)C(C)=CC(C)(C)N2			inactive		inactive		inactive		inactive	103 µM (active)	92.7 µM (active)			72.7 µM (active)		78.2 µM (active)	76.1 µM (active)
COCCOCCOC	inactive	inactive	inactive		inactive	inactive	inactive	inactive	inactive			inactive					
CCNc1cccc(C)c1	inactive	inactive	inactive		inactive	inactive	inactive	inactive	inactive			inactive					
C[Si]1(C)O[Si](C)(C)O[Si](C)(C)O[Si](C)(C)O1	inactive	inactive	inactive		inactive	inactive	inactive	inactive	inactive			inactive					
CC1(C)NC(=O)NC1=O	inactive	inactive	inactive		inactive	inactive	inactive	inactive	inactive								
CCCCCCCCCCO	inactive	inactive	inactive		inactive	inactive	inactive	inactive	inactive			inactive					
Cc1ccc(C)c(O)c1C		inactive	inactive		inactive	inactive	inactive			12.4 µM (active)		inactive	9.74 µM (active)				16.9 µM (active)
Nc1ccc2c(c1)C(=O)c1ccccc1C2=O			inactive		inactive		inactive		inactive	11.5 µM (active)	16.2 µM (active)	inactive		21.2 µM (active)			19.3 µM (active)
Cc1nc(C)nc(N2C[C@@H](C)N(c3ccnc([C@@H](C)O)n3)[C@@H](C)C2)n1	inactive	inactive	inactive		inactive	inactive	inactive	inactive	inactive								
